Assay results taken from PubChem BioAssay.
Inconclusive results are not listed. The source made the active and inactive calls. Unless noted, no stated cut-off is given here; in the data, active means response above about 15%; inactive means the rest.

How the values were obtained:
[1] = rapamycin-like changes in RPL19A-GFP expression – cell-based, S. cerevisiae, multiplex flow cytometry, primary screen (AID 1862; in the data active means percent of DMSO control GFP below about 86%;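 further: lower values mimic rapamycin by blocking the RPL19A rise seen in DMSO cells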); details: S. cerevisiae RPL19A-GFP strain, flow cytometry fluorescence, 3 h; at 10 µM; stronger effect = lower value
[2] = TOR pathway GLN3 branch reporter MEP2-GFP changes – S. cerevisiae, multiplex flow cytometry, primary screen (AID 1867;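 active means GFP response, as percent of the DMSO control, above the screen-wide mean plus 3 SD, about 139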;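 further: median GFP channel fluorescence of barcode-gated MEP2-GFP cells measured by flow cytometry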); details: S. cerevisiae MEP2-GFP strain, 3 h, at 10 µM, stronger effect = higher value, 100% means same as DMSO wells
[3] = TOR pathway RTG branch CIT2 reporter changes – S. cerevisiae, GFP fusion, multiplex flow cytometry, primary screen (AID 1870;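 active means percent response above a set limit, the screen-wide mean plus 3 SD, cut at about 130% in these data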;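 further: barcoded CIT2-GFP strain pooled with four other GFP strains with rapamycin as positive control; median GFP fluorescence per well over plate mean of DMSO wells so 100% = DMSO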); details: S. cerevisiae CIT2-GFP expression, 3 h, at 10 µM, stronger effect = higher value
[4] = TOR pathway LAP4-GFP level changes – S. cerevisiae, multiplex flow cytometry, primary screen (AID 1873;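 active means GFP signal, as percent of the solvent control, above the screen mean plus 3 SD, about 149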); details: S. cerevisiae LAP4-GFP expression, 3 h, at 10 µM, stronger effect = higher value
[5] = yeast AGP1-GFP level changes, GLN3 branch – cell-based, multiplex flow cytometry, S. cerevisiae, primary screen (AID 1887;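 active means GFP signal above the screen-wide mean plus 3 SD, that is over about 124.5% of the solvent control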;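 further: AGP1-GFP fusion strain of S. cerevisiae within a five-strain barcoded multiplex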); details: 3 h, at 10 µM, stronger effect = higher value
[6] = reduced mouse 2C T cell binding to pMHC/ICAM-1 vesicles – MLPCN validation set, flow cytometry, LFA-1/ICAM-1 modulator project, pilot screen (AID 2523;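 active means response below a set limit, under 55% cells CD8-positive and vesicle-bound, and CD8 cells' 90th-percentile brightness under 279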;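 on vesicle binding response: mean PE anti-B7-1 fluorescence of CD8+ cells relative to row control; 100% = QL9-loaded vesicles with DMSO vehicle in the same plate row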); details: 2C mouse CD8+ T cells, at 7 µM, stronger effect = lower value; double positive events: measured here: CD8+/vesicle+ event percentage
[7] = target: Integrin beta-1 (Homo sapiens) + Integrin alpha-4 (Homo sapiens) (UniProt P13612+P05556); assay: alpha4beta1 integrin LIBS antibody binding reduction – U937 cells, HUTS-21 mAb, flow cytometry, validation set, VLA-4 allosteric modulator project, pilot screen (AID 2674;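 active means inhibition above 50%, about 3 SD of the validation set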;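 further: antibody binding induced by the VLA-4 ligand LDV present at three times its Kd; 0% = LDV ligand with antibody and no compound and 100% = antibody without LDV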); details: HUTS-21 LIBS mAb binding, at 6.7 µM, stronger effect = higher value, binding induced by LDV ligand
Sequence of Integrin beta-1 (Homo sapiens) + Integrin alpha-4 (Homo sapiens) (P05556 whole entry, looked up): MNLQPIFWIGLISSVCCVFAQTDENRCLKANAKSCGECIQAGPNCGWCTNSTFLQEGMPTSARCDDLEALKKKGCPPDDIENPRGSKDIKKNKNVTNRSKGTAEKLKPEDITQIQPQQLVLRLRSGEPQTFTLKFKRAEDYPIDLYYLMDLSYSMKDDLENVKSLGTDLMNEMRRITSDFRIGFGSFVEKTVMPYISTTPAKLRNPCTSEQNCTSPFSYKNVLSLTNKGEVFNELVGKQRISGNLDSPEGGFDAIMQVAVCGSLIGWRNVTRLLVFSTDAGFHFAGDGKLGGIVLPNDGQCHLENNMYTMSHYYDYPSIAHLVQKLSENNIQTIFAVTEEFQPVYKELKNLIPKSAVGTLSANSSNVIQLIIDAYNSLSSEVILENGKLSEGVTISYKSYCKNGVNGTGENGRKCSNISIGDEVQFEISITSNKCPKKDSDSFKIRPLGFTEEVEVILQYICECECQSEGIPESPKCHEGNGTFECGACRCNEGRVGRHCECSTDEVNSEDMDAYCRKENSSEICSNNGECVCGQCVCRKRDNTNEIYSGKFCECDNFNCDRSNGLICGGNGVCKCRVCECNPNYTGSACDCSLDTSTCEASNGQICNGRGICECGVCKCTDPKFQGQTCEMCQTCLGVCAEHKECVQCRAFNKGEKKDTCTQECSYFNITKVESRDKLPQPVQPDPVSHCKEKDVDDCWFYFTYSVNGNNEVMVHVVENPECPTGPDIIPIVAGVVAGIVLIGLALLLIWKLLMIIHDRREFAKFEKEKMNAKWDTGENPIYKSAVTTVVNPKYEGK
Sequence of Integrin beta-1 (Homo sapiens) + Integrin alpha-4 (Homo sapiens) (P13612 whole entry, looked up): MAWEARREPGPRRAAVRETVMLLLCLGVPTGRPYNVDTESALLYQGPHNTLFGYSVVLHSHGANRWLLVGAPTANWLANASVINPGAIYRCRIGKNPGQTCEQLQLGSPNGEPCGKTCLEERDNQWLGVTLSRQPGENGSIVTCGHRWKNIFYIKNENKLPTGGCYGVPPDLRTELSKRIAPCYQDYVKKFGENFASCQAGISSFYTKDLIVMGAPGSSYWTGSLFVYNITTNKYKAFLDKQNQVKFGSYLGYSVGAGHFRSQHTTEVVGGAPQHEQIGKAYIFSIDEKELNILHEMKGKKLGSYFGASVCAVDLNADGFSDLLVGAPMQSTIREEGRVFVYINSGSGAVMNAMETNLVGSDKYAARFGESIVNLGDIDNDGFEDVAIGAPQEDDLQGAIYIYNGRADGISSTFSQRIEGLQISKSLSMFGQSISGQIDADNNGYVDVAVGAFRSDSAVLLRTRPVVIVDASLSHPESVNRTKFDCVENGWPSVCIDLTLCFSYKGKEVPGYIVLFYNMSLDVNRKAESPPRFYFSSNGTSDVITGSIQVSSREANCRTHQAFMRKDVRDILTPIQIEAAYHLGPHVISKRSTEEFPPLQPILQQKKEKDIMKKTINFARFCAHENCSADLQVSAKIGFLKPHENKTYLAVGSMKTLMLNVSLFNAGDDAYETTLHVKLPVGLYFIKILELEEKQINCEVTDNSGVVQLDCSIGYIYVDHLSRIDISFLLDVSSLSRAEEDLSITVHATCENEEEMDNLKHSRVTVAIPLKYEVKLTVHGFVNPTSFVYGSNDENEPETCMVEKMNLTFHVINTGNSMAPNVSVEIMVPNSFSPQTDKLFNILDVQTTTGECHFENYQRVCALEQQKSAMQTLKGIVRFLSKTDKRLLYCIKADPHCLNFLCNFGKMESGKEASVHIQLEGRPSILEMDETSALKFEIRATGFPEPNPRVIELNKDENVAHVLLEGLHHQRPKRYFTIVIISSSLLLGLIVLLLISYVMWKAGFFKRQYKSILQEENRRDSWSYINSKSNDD

[8] = calorie-restriction mimetic ROS inhibitors, yeast – validation compound set, pilot screen (AID 2706;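 active means superoxide response below 65% of plate, a cut near 3 SD across the whole screen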;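 further: yeast exposed to compound for one week at 30 degrees C before staining; 100% = mean of all compound wells on the same plate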); details: S. cerevisiae aging, superoxide DHE fluorescence; at 10 µM; stronger effect = lower value
[9] = target: Beta-adrenergic receptor kinase 1 (Homo sapiens) (UniProt P25098); assay: GRK2 binders displacing RNA aptamer, biochemical, validation, human GRK2, bead flow cytometry (AID 488806;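 active means aptamer binding inhibition above 30%, about 3 SD of noise from non-fluorescent compounds; inactive means inhibition at or below 30%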); details: bead-bound GRK2, FAM-aptamer displacement, at 10 µM, stronger effect = higher value
Sequence of Beta-adrenergic receptor kinase 1 (Homo sapiens) (P25098 whole entry, looked up): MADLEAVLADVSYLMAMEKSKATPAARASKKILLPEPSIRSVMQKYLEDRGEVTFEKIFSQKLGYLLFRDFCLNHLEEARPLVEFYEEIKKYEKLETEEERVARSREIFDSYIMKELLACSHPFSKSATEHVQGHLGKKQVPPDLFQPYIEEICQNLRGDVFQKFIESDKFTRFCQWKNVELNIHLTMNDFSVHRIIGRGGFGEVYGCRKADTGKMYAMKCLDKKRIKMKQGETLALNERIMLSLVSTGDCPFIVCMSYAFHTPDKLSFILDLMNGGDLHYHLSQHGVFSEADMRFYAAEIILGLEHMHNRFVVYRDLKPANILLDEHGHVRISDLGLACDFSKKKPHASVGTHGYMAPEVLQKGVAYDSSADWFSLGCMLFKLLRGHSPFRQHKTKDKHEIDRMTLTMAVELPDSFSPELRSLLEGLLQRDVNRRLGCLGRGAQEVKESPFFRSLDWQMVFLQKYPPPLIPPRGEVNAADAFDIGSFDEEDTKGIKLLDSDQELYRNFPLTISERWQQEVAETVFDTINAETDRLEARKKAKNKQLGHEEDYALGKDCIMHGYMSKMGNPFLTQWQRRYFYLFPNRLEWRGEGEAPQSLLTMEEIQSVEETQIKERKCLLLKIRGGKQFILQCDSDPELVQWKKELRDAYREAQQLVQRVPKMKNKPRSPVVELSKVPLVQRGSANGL

[10] = target: Beta-2 adrenergic receptor (Homo sapiens) (UniProt P07550); assay: agonist-induced loss of surface beta2AR – cell-based, FAP fluorogen, flow cytometry, validation set, pilot screen (AID 504459;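 active means percent response above 42, roughly 3 SD of non-fluorescent test compounds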;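 further: agonist-driven loss of surface beta2AR via internalization measured by FAP dye flow cytometry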); details: Am2.2-beta2AR cells, at 10 µM, stronger effect = higher value
Sequence of Beta-2 adrenergic receptor (Homo sapiens) (P07550 whole entry, looked up): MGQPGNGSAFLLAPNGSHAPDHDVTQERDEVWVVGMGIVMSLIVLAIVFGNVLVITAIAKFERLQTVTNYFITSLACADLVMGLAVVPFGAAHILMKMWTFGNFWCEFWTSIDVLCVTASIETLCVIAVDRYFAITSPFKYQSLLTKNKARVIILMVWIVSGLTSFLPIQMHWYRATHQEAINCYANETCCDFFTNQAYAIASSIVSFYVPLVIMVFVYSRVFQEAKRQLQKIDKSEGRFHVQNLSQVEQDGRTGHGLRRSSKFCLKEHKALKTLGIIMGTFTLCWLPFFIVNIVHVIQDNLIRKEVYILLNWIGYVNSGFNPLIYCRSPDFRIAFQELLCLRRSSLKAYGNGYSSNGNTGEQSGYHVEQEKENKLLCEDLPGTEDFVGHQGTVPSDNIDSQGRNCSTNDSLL

[11] = target: AP-2 complex subunit beta (Homo sapiens) (UniProt P63010); assay: beta-arrestin/AP2 interaction blockers – biochemical, validation set, GST-AP2 beads, flow cytometry, pilot screen (AID 504541;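 active means inhibition above 54%, about 3 SD of non-fluorescent compounds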;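 further: AP2 carries R879A mutation and is captured from E. coli lysate; bead-bound FITC arrestin peptide fluorescence measuring arrestin peptide binding to AP2; 0% = DMSO wells and 100% = excess unlabeled arrestin peptide control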); details: FITC arrestin peptide, at 10 µM, stronger effect = higher value, AP2 beta2 appendage fragment, R879A mutant
Sequence of AP-2 complex subunit beta (Homo sapiens) (P63010 whole entry, looked up, the tested form may be a part, one chain of several): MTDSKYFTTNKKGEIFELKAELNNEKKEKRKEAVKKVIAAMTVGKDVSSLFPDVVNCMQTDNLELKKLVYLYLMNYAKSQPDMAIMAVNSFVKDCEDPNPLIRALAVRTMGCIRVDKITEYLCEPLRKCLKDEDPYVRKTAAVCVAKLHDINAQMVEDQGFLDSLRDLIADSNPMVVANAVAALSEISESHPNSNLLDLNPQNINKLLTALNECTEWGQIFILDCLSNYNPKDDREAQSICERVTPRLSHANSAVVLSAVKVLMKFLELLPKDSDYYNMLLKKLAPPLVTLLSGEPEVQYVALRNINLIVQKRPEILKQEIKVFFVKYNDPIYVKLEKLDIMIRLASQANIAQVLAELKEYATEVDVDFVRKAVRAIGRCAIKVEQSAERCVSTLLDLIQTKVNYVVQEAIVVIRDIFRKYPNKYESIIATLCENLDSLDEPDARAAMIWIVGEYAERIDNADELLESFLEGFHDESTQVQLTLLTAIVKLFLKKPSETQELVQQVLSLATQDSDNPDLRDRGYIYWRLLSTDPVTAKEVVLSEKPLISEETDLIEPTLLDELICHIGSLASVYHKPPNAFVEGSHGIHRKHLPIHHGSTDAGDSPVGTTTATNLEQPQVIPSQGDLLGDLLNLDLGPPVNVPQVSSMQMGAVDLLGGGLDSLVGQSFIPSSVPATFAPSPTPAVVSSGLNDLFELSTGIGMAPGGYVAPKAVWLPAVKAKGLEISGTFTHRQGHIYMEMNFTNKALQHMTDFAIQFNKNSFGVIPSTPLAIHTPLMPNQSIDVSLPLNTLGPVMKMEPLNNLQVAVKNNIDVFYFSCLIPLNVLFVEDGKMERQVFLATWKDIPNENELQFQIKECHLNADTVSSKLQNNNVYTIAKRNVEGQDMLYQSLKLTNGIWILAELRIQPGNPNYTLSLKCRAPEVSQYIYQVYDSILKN

[12] = cytosolic pH regulators acting via V-ATPase – S. cerevisiae, pHLuorin, HTS validation (AID 504600); details: V-ATPase proton transport, at 10 µM, stronger effect = higher value;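 further: plate controls were DMSO for no effect and reference compound for full effect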
[13] = test system: anti-desmoglein-3 scFv antibody binding to human DSG3; assay: blockers of pathogenic pemphigus antibody–desmoglein-3 binding – biochemical, validation compound set, bead-based, flow cytometry, pilot screen (AID 588368;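 active means binding below the plate cutoff, the plate median minus 3 SD, with a reading above zero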;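 further: signal is the median channel fluorescence of bead-bound GFP antibody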); details: Protein G beads, DSG3-Fc, scFv-GFP binding, at 10 µM, stronger effect = lower value
[14] = Nile Red efflux blockade in pump-expressing yeast – validation compound set, multiplex, phenotypic, pilot screen (AID 588506;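 active means efflux inhibition above 0.42, the validation set average plus 4 SD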;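 further: Nile Red retained in cells so higher fluorescence means more efflux inhibition; 0 = negative control wells and 1 = enniatin B 25 µM full block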); details: S. cerevisiae pump-expressing triplex, Nile Red efflux flow cytometry; at 10 µM; stronger effect = higher value; the pumps come from Candida albicans
[15] = target: ATP-binding cassette sub-family B member 6 (Homo sapiens) (UniProt Q9NP58); assay: blockers of ABCB6-driven porphyrin uptake – K562-ABCB6 cells, flow cytometry, validation set, pilot screen (AID 588550;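 active means inhibition above the screen-wide mean plus 3 SD, about 51%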;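 further: 0% = DMSO wells and 100% = benzethonium chloride 70 µM positive control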); details: K562-ABCB6 porphyrin accumulation, 1 h, at 10 µM, stronger effect = higher value
Sequence of ATP-binding cassette sub-family B member 6 (Homo sapiens) (Q9NP58 whole entry, looked up): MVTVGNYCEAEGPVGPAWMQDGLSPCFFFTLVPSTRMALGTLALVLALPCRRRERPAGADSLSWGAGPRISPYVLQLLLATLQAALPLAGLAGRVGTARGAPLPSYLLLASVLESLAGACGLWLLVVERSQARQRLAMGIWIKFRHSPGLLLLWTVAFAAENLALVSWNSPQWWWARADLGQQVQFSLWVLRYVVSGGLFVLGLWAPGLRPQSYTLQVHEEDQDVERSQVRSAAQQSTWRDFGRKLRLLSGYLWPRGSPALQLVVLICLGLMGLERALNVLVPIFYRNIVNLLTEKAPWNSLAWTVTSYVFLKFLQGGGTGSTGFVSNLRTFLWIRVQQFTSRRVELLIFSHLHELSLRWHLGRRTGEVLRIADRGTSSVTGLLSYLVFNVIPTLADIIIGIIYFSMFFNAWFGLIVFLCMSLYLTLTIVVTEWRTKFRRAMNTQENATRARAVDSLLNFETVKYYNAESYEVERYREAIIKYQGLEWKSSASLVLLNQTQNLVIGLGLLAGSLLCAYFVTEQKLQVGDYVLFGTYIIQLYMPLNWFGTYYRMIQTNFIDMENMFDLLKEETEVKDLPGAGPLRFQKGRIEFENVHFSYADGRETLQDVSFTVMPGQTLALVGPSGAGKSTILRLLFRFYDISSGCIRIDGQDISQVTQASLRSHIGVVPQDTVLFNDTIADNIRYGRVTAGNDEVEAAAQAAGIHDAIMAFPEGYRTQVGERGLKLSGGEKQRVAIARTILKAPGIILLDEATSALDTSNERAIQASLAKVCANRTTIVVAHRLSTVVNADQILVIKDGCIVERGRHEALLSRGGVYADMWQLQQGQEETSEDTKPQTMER

[16] = AML differentiation inducers, ER-HoxA9 marrow cells – cell-based, GFP/MAC1 double positive, flow cytometry, validation set, primary screen (AID 588685;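 active means differentiation response of at least 50%, scaled between solvent and reference control, from cells with both markers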;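 further: compound exposure lasts four days before antibody staining and flow analysis; 0% = DMSO wells and 100% = 5 µM fulvestrant positive control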); details: stronger effect = higher value, normalized: vehicle 0, fulvestrant 100

CCc1ccc2oc(=O)cc(CN3CCC(C)CC3)c2c1
inactive: percent of DMSO control GFP [1] 95% | GFP response vs DMSO [2] 104% | percent response of DMSO control [3] 95.8% | GFP response vs DMSO [4] 123% | GFP response, % of DMSO [5] 95.8% | vesicle binding response [6] 178% | inhibition [7] -18.2% | superoxide response (% of plate) [8] 98.9% | aptamer binding inhibition [9] 0% | response [10] 13.8% | inhibition [11] -0.51% | binding (% of control) [13] 103% | efflux inhibition (fraction of control) [14] -0.06 | inhibition [15] -5% | differentiation response [16] -12%
active: response [12] 85.2%
53.7%: double positive events [6]

CC(=O)[C@@H]1[C@@H](C(=O)c2ccc(C)cc2)[C@]2(C(=O)Nc3ccccc32)[C@H]2C=Cc3cc(F)ccc3N12
inactive: percent of DMSO control GFP [1] 97.4% | GFP response vs DMSO [2] 102% | percent response of DMSO control [3] 90.1% | GFP response vs DMSO [4] 117% | GFP response, % of DMSO [5] 100% | vesicle binding response [6] 161% | inhibition [7] -119% | superoxide response (% of plate) [8] 112% | aptamer binding inhibition [9] 4% | response [10] 40.7% | inhibition [11] 4.08% | response [12] -5.02% | binding (% of control) [13] 98.9% | efflux inhibition (fraction of control) [14] -0.03 | inhibition [15] 2% | differentiation response [16] 8.8%
61.3%: double positive events [6]

CC1(C)[C@@H](O)CC[C@]2(C)[C@H]3C(=O)C=C4[C@@H]5C[C@@](C)(C(=O)O)CC[C@]5(C)CC[C@@]4(C)[C@]3(C)CC[C@@H]12
inactive: percent of DMSO control GFP [1] 98.8% | GFP response vs DMSO [2] 100% | percent response of DMSO control [3] 89.6% | GFP response vs DMSO [4] 112% | GFP response, % of DMSO [5] 91% | vesicle binding response [6] 698% | inhibition [7] 13% | superoxide response (% of plate) [8] 82.7% | aptamer binding inhibition [9] 7% | response [10] 7.4% | inhibition [11] -5.72% | response [12] 0.36% | binding (% of control) [13] 97.6% | efflux inhibition (fraction of control) [14] 0.11 | inhibition [15] 15% | differentiation response [16] 16.9%
64.3%: double positive events [6]

Cc1ccc(/C=N/NC(=O)C2(C)CC2(Br)Br)cc1 (stereo unspecified)
60.8%: double positive events [6]
inactive: percent of DMSO control GFP [1] 101% | GFP response vs DMSO [2] 98.7% | percent response of DMSO control [3] 98.6% | GFP response vs DMSO [4] 130% | GFP response, % of DMSO [5] 105% | vesicle binding response [6] 184% | inhibition [7] -7.79% | superoxide response (% of plate) [8] 84.5% | aptamer binding inhibition [9] -4% | response [10] -4.63% | inhibition [11] 4.52% | response [12] 1.48% | binding (% of control) [13] 104% | efflux inhibition (fraction of control) [14] -0.22 | inhibition [15] -2% | differentiation response [16] -11.9%

CC12CCC(C(=O)NCc3ccc4c(c3)OCO4)(CC1=O)C2(C)C (stereo unspecified)
60.9%: double positive events [6]
inactive: percent of DMSO control GFP [1] 100% | GFP response vs DMSO [2] 98.6% | percent response of DMSO control [3] 103% | GFP response vs DMSO [4] 102% | GFP response, % of DMSO [5] 107% | vesicle binding response [6] 252% | inhibition [7] 0.59% | superoxide response (% of plate) [8] 113% | aptamer binding inhibition [9] 0% | response [10] -30.8% | inhibition [11] 4.11% | response [12] -1.56% | binding (% of control) [13] 105% | efflux inhibition (fraction of control) [14] 0.08 | inhibition [15] 6% | differentiation response [16] -1.05%

COc1ccc(-c2coc3c(CN4CCOCC4)c(O)ccc3c2=O)cc1
57.5%: double positive events [6]
active: inhibition [11] 55.9%
inactive: percent of DMSO control GFP [1] 105% | GFP response vs DMSO [2] 99.7% | percent response of DMSO control [3] 109% | GFP response vs DMSO [4] 93.7% | GFP response, % of DMSO [5] 105% | vesicle binding response [6] 118% | inhibition [7] -5.11% | superoxide response (% of plate) [8] 103% | aptamer binding inhibition [9] -6% | response [10] -34.4% | response [12] -2.03% | binding (% of control) [13] 103% | efflux inhibition (fraction of control) [14] 0.31 | inhibition [15] -5% | differentiation response [16] -3.11%

CN(C(=O)C(Cl)Cl)c1ccc(OC(=O)c2ccco2)cc1
59.3%: double positive events [6]
inactive: percent of DMSO control GFP [1] 99% | GFP response vs DMSO [2] 105% | percent response of DMSO control [3] 97.8% | GFP response vs DMSO [4] 98% | GFP response, % of DMSO [5] 96.8% | vesicle binding response [6] 90.2% | inhibition [7] -1.49% | superoxide response (% of plate) [8] 94% | aptamer binding inhibition [9] 4% | response [10] 5.41% | inhibition [11] 15.3% | response [12] -0.32% | binding (% of control) [13] 99% | efflux inhibition (fraction of control) [14] -0.04 | inhibition [15] 7% | differentiation response [16] -3.67%

CC(=O)N(CCC(Cc1ccccc1)c1ccc2c(c1)OCO2)Cc1ccc(Cl)cc1 (stereo unspecified)
59.9%: double positive events [6]
inactive: percent of DMSO control GFP [1] 93.9% | GFP response vs DMSO [2] 113% | percent response of DMSO control [3] 103% | GFP response vs DMSO [4] 79.2% | GFP response, % of DMSO [5] 92.2% | vesicle binding response [6] 165% | inhibition [7] -9.06% | superoxide response (% of plate) [8] 102% | aptamer binding inhibition [9] -1% | response [10] -1.43% | inhibition [11] -8.25% | response [12] -2% | binding (% of control) [13] 104% | efflux inhibition (fraction of control) [14] 0.05 | inhibition [15] 6% | differentiation response [16] -3.28%
